# Results reported in PubChem BioAssay (EPA / NIEHS).
# Activity calls are given as the source filed them. How the source made its calls: active means hit-call score of the fitted dose curve at least 0.9, where 1 is the maximum; inactive means score below 0.9.
# Assays:
# [1] = CCTE_Padilla_ZF_Score.Tail: CCTE's 144 Hour Post-fertilization zebrafish Assay Score for Tail Malformation, Padilla Lab (AID 2284414)
# Summary of the method: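 Tail malformations were scored at 6 dpf by two blinded assessors under a stereo microscope. Chorionated embryos had been exposed from 6-8 hpf in sealed wells of 10% Hanks' at 26 C, then rinsed free of chemical at 5 dpf.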
# [2] = CCTE_Padilla_ZF_Score.Blood_pooling: CCTE's 144 Hour Post-fertilization zebrafish Assay Score for Blood Pooling, Padilla Lab (AID 2284415)
# Summary of the method: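 Blood pooling was scored at 6 dpf under a stereo microscope by two blinded assessors, fitted upward against DMSO. Single embryos were dosed at 6–8 hpf in 10% Hanks', kept sealed at 26C (14:10 h cycle) and rinsed at 5 dpf.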
# [3] = CCTE_Padilla_ZF_Score.Any: CCTE's 144 Hour Post-fertilization zebrafish Assay Score for Any Mortality or Malformation, Padilla Lab (AID 2284416)
# Summary of the method: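 Wild-type zebrafish embryos with chorions, one per well in 10% Hanks' from 6–8 hpf, dosed in sealed plates at 26 C, 14:10 h light:dark; rinsed at 5 dpf; blinded scoring at 6 dpf for death or malformation, versus DMSO.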
# [4] = test system: Brachyury (BRA) Protein Expression, TBXT (gene 6862); assay: CCTE_Deisenroth_DEVTOX-GLR_Endo_BRA: CCTE's DevTox GLR-Endo Assay Evaluation of Brachyury (BRA) Protein Expression, Deisenroth Lab (AID 2284417)
# Procedure: CCTE_Deisenroth_DEVTOX-GLR_Endo assay is a cell-based, multiplex-readout assay that uses RUES2-GLR, a human pluripotent cell line, with measurements taken at 48 hours after chemical dosing in a 384-well microplateCCTE_Deisenroth_DEVTOX-GLR_Endo_BRA is 1 of 4 assay components calculated from the CCTE_Deisenroth_DEVTOX-GLR_Endo assay and it measures the percentage of cells in an mesoderm state. Using a type of inducible fluorescent protein reporter, gain-of-signal activity can be used to understand changes in gene expression with fluorescent microscopy. The percentage of BRA+ cells are determined by calculating the number of BRA+ cells divided by the cell count. To generalize the intended target to other relatable targets, this assay component is annotated to the transcription factor intended target family, where the subfamily is T-box protein.Data from the assay component CCTE_Deisenroth_DEVTOX-GLR_Endo_BRA was analyzed as 1 assay endpoint. The endpoint is the percent BRA+ cell population minus the 0.2% DMSO control in the CCTE_Deisenroth_DEVTOX-GLR_Endo assay. Furthermore, this assay endpoint can be referred to as a secondary readout, because this assay has produced multiple assay endpoints where this one serves as a measure of mesoderm differentiation.
# (§1) All assay protocols are aligned to the DevTox GLR-Endo assay workflow. […]
# [5] = CCTE_Deisenroth_DEVTOX-GLR_Endo_CellCount: Viability Assessment in CCTE's DevTox GLR-Endo Assay, Deisenroth Lab (AID 2284420)
# Summary of the method: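 Human pluripotent RUES2-GLR line; 24 h pre-seed; 48 h endoderm-directed differentiation; 2 doses, q24h; 10 conc., 1 nM - 200 uM; fix + nuclear dye; 5 fields/well imaged; readout = nuclei count, % change vs 0.2% DMSO; n=4.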
# [6] = test system: SRY-box transcription factor 2 (SOX2) Protein Expression, Deisenroth Lab, SOX2 (gene 6657); assay: CCTE_Deisenroth_DEVTOX-GLR_Pluri_SOX2: CCTE's DevTox GLR-Pluri Assay Evaluation of SRY-box transcription factor 2 (SOX2) Protein Expression, Deisenroth Lab (AID 2284428)
# Procedure: CCTE_Deisenroth_DEVTOX-GLR_Pluri assay is a cell-based, multiplex-readout assay that uses RUES2-GLR, a human pluripotent cell line, with measurements taken at 48 hours after chemical dosing in a 384-well microplateCCTE_Deisenroth_DEVTOX-GLR_Pluri_SOX2 is 1 of 4 assay components calculated from the CCTE_Deisenroth_DEVTOX-GLR_Pluri assay and it measures an the percentage of cells in an pluripotent state. Using a type of inducible fluorescent protein reporter, gain-of-signal activity can be used to understand changes in gene expression with fluorescent microscopy. The percentage of SOX2+ cells are determined by calculating the number of SOX2+ cells divided by the cell count. To generalize the intended target to other relatable targets, this assay component is annotated to the transcription factor intended target family, where the subfamily is SRY-related HMG-box.Data from the assay component CCTE_Deisenroth_DEVTOX-GLR_Pluri_SOX2 was analyzed as 1 assay endpoint. The endpoint is the percent change in the SOX2+ cell population relative to the 0.2% DMSO control in the CCTE_Deisenroth_DEVTOX-GLR_Pluri assay. Furthermore, this assay endpoint can be referred to as a primary readout, because this assay has produced multiple assay endpoints where this one serves as a measure of […].
# as §1
# [7] = CCTE_Deisenroth_DEVTOX-GLR_Pluri_CellCount: Viability Assessment in CCTE's DevTox GLR-Pluri Assay Evaluation of Total Cell Counts, Deisenroth Lab (AID 2284430)
# Summary of the method: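 Cytotoxicity readout: fluorescent nuclei counts by high-content imaging, expressed as percent change relative to 0.2% DMSO. Human RUES2-GLR pluripotent line differentiated 48 h, dosed twice at 24-h intervals across 1 nM - 200 uM (10 points).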
compound,measurement,setting,value
O=C(O)C(F)(F)C(F)(F)C(F)(F)C(F)(F)C(=O)O,outcome,[1],inactive
same,outcome,[2],inactive
same,outcome,[3],inactive
C[N+](C)(C)CCCNS(=O)(=O)C(F)(F)C(F)(F)C(F)(F)C(F)(F)C(F)(F)C(F)(F)C(F)(F)C(F)(F)F,outcome,[1],inactive
same,outcome,[2],inactive
same,AC50,[3],26.2 µM (active)
CC1(C)[C@@H]2CC[C@@]1(C)C(=O)C2,outcome,[4],inactive
same,outcome,[5],inactive
same,outcome,[6],inactive
same,outcome,[7],inactive
